Source: PubChem BioAssay (NCI)
About 83,000 compounds went through this panel and 20% of them were active in at least one assay; those are over-represented in the sample as a whole.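 Single-dose data. Exposure time 48 hours. Values below 10 considered active.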 A number with no mark means an inactive call. Activity calls are given as the source filed them.

Each compound was assayed on SK-OV-3 ovarian (assay: NCI-60 one-dose screen, 48 h (100 = growth as untreated, 0 = no growth, -100 = all killed)). Settings: 10 µM.

| SMILES | growth |
| --- | --- |
| Cc1ccc2c(c1)c(Sc1ccc(C(=O)NO)cc1)c1n2CN(C)CC1 | 21.1% |
| O=C1NC(=S)S/C1=C\c1cccc([N+](=O)[O-])c1 | 104% |
| CCCN(CCC)c1ccc(/C=C/c2ccc3cc(OCC)ccc3n2)cc1 | 104% |
| Clc1ccc(C2=NN(c3ccccc3)[C@H](c3cn(-c4ccccc4)nc3-c3ccccc3)C2)cc1 | 107% |
| COc1cc(C(=O)/C=C/c2c(-c3cccs3)nc3sccn23)cc(OC)c1OC | -2.52% (active) |
| CCOC(=O)C1=C(C)N2C(=NC3=C(CCCC/C3=C\c3cc(OC)c(OC)c(OC)c3)C2c2cc(OC)c(OC)c(OC)c2)S1 (centres undefined) | 77.8% |
| CN1CCN(c2nc(-c3ccncc3)nc3sc4c(c23)CCCCCC4)CC1 | 72.9% |
| COc1ccc(-n2ncc3c4nc(OC)c(S(=O)(=O)c5ccccc5)cc4ccc32)cc1 | 55.8% |
| COc1ccc(C2CC(c3cc(OC)c(OC)c(OC)c3)=NN2c2ccc(S(N)(=O)=O)cc2)cc1 (centres undefined) | 88.3% |
| Cc1nn(CC(=O)O)c2c1C(=O)CC(C)(C)C2 | 101% |
| O=C1C(Br)=C(c2ccccc2)C(=O)C(Br)=C1c1ccccc1 | 95.4% |
| Cc1ccc(C)c2c1sc1nc3nc4sc5ccccc5n4c(=N)c3c(=O)n12 | 92.5% |
| Nc1cc(Br)c(-c2nnc(CCC(=O)c3nc4ccccc4[nH]3)o2)c(Br)c1 | 81.8% |
| COc1ccc(Nc2nc(NCCNc3ccnc4cc(Cl)ccc34)nc(N3CCOCC3)n2)cc1 | 100% |
| Cc1nc2cc(Nc3nc(N4CCOCC4)nc(N4CCN(C)CC4)n3)ccc2n1Cc1ccccc1 | 103% |
| COc1ccc(-c2nc3sc(C)cn3c2/C=C/C(=O)c2cc(OC)c(OC)c(OC)c2)cc1 | 66.4% |
| O=[N+]([O-])c1ccc(O)c2ncccc12 | 75.2% |

| SMILES | growth |
| --- | --- |
| CC1(C)N=C(N)N=C(N)N1c1cccc(/C=C/C=C/c2cccc([N+](=O)[O-])c2)c1 | 83.3% |
| O=c1nc(NO)[nH]c(=O)n1Cc1ccccc1 | 99.3% |
| C[C@@H](Oc1cc(-c2cnn(C3CC4(CCNCC4)C3)c2)cnc1N)c1c(F)ccc(Cl)c1Cl | 62.6% |
| C=CC(=O)N1CC2(CC(n3nc(-c4ccc(Oc5ccccc5)cc4)c4c(N)ncnc43)C2)C1 | 5.31% (active) |
| COc1ccc(OC)c(C2C(C#N)=C(N)Oc3cc(O)ccc32)c1 (centres undefined) | 97.2% |
| CC(C)(C)[Si](C)(C)OC1[C@@H](O[Si](C)(C)C(C)(C)C)[C@@H](CNC(=O)NC(=O)C(F)(F)F)O[C@H]1n1cnc2c(NC(=O)Nc3ccccc3)ncnc21 (some centres undefined) | 89.7% |
| Nc1nc(N)c(N=Nc2c(Br)cc(S(N)(=O)=O)cc2Br)c(N)n1 | 108% |
| O=C(NCc1cccnc1)c1ccc([N+](=O)[O-])o1 | 32.3% |
| Cn1c(=O)c2c(-c3ccccc3F)n(-c3ccc4c(c3)OCO4)cc2n(C)c1=O | 110% |
| Nc1nc2c(s1)CCc1c-2c(Br)n(Cc2ccccc2)c1Br | 108% |
| CN1CCc2c(c3ccccc3c3ccccc23)C1 | 63% |
| COc1cccc(C2C3=C(COC3=O)N(CCO)c3cc4c(cc32)CCC4)c1 (centres undefined) | 20.9% |
| O=C(Nc1ccc(F)cc1)c1ccc(C(=O)Nc2ccc(F)cc2)cc1 | 103% |
| Cc1cc(O)cc2c1[C@H]1CC[C@]3(C)[C@@H](O)CC[C@H]3[C@@H]1C=C2 | 115% |
| C[C@@H](Oc1cc(-c2cnn(C3CC4(CCCNC4)C3)c2)cnc1N)c1c(Cl)ccc(F)c1Cl (some centres undefined) | 78% |
| Clc1ccc(Nc2nc(Nc3ccccc3)nc(Nc3ccc(-c4cc(-c5ccc(Cl)cc5)on4)cc3)n2)cc1 | 91.2% |
| Cc1nc(-c2ccccc2)cc2c(O)c(C(=O)N/N=C/Cc3ccccc3)[nH]c(=O)c12 | 108% |
